Measured values published in the supplement of paper PMC10849652.
Of roughly 8,800 targets only a part is listed; those with a hit were picked by preference. About 0.5% of all pairs of compound and target were hits. Values without a mark were called inactive.

What was measured:
Test in all cases: log2 fold change, soluble protein after heating vs DMSO (PISA); higher = thermal stabilisation; K562 lysate, 10 uM; active = over 0.2 and 3.5 SD of the protein, either way, in both replicates (recomputed)
[1] = compound: C#Cc1cccc(Nc2ncnc3cc(OCCOC)c(OCCOC)cc23)c1 [erlotinib]
Summary of the method: (§1)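 Pellets of K562 cells were dounce-homogenised in PBS pH 7.4 with 1 mM MgCl2, and the crude extract was held at 1 mg/mL protein for a 30 min treatment with 10 μM compound. Aliquots were heated for 3 min over 48°C-58°C and pooled before NP-40 was added to 0.5% at 4°C. The supernatant from 21,000xg for 90 min was quantified by TMTpro 16plex LC-MS/MS with channel sums equalised. Values are reported from duplicates as log-two fold change in thermal stability relative to solvent controls.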

[2] = compound: C/C(=N\NC(=O)C1=CC(=CC=C1)S(=O)(=O)N2CCOCC2)/C3=C(C=CC(=C3)Cl)O
Summary of the method: as §1

[3] = compound: C1=CC(=CC=C1C2=NC3=C(N2)C=C(C=C3)C(=O)N)OC4=CC=C(C=C4)Cl
Summary of the method: as §1

[4] = compound: C1=CC2=C(C=CC(=C2)/C=C\3/C(=O)NC(=NCC4=CC=CS4)S3)N=C1
Summary of the method: as §1

[5] = compound: C1=CC2=NC=CN=C2C=C1/C=C/3\C(=O)NC(=O)S3
Summary of the method: as §1

[6] = compound: C1=CC=C(C=C1)C2=NC(=C(N2)C3=CC=NC=C3)C4=CC(=C(C=C4)Cl)O
Summary of the method: as §1

[7] = compound: C1=CC=C2C(=C1)C3=NNC4=CC=CC(=C43)C2=O
Summary of the method: as §1

[8] = compound: C1CCN(C1)C(=O)NC2=CC=CC(=C2)NC3=NC=C(C(=N3)NCCC4=CN=CN4)Br
Summary of the method: as §1

[9] = compound: C1CN(CCC1(CC2=CC=C(C=C2)Cl)N)C3=NC=NC4=C3C=CN4
Summary of the method: as §1

[10] = compound: C1COCCN1CCN2C3=CC=CC=C3N=C2NC(=O)C4=CC(=CC=C4)[N+](=O)[O-] [IRAK-1-4 Inhibitor I]
Summary of the method: as §1

[11] = compound: C=CC(=O)N1CCC[C@@H](n2nc(-c3ccc(Oc4ccccc4)cc3)c3c(N)ncnc32)C1 [ibrutinib]
Summary of the method: as §1

[12] = compound: CC(=O)c1cnc2ccc(-c3cc(Cl)c(O)c(Cl)c3)nc2c1N[C@H]1CC[C@H](CN(C)C)CC1
Summary of the method: as §1

[13] = compound: CC(C)(C)Cn1c(N)nc2ccc(-c3[nH]c(C(C)(C)C)nc3-c3ccc(F)cc3)nc21 [ralimetinib]
Summary of the method: as §1

[14] = compound: CC(C)(O)CC(=O)NCCn1ccc2ncnc(Nc3ccc(Oc4cccc(C(F)(F)F)c4)c(Cl)c3)c21
Summary of the method: as §1

[15] = compound: CC(C)C1=C2N=C(C=C(N2N=C1)NCC3=CC=CC=C3)NCCCCCCN
Summary of the method: as §1

[16] = compound: CC1=C(C(CC(=O)N1)C2=CC=C(C=C2)C(F)(F)F)C(=O)NC3=C(C=C4C(=C3)C=NN4)F
Summary of the method: as §1

[17] = compound: CC1=C(C2=C(C=C1)C(=O)C3=CC=CC=C3N2CCCN)C
Summary of the method: as §1

[18] = compound: CC1=C(C=C(C=C1)NC(=O)C2=CC(=CC=C2)C(C)(C)C#N)NC3=CC4=C(C=C3)N=CN(C4=O)C
Summary of the method: as §1

[19] = compound: CC1=C(C=C(C=C1)NC(=O)C2=CC(=CC=C2)N(C)C)NC(=O)C3=CC=C(C=C3)O
Summary of the method: as §1

[20] = compound: CC1=CC=C(C=C1)SC2=C3C=C(SC3=CN=C2)C(=O)N
Summary of the method: as §1

UniProt P0DPD7, sequence (P0DPD7 whole entry, looked up): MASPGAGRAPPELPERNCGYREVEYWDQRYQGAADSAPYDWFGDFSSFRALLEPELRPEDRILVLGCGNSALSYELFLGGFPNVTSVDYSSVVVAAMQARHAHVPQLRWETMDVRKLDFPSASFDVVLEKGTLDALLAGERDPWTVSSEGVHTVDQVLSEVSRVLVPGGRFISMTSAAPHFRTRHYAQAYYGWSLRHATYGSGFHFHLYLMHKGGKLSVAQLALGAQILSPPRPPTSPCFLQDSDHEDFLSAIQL
UniProt O95571, sequence (O95571 whole entry, looked up): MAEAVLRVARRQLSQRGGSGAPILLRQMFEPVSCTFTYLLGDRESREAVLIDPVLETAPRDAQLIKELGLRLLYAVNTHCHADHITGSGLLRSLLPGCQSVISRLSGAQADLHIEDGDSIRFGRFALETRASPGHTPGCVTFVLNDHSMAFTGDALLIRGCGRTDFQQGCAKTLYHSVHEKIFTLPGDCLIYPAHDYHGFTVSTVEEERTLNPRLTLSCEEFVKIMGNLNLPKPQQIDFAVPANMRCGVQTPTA
UniProt Q6P2E9, sequence (Q6P2E9 whole entry, looked up): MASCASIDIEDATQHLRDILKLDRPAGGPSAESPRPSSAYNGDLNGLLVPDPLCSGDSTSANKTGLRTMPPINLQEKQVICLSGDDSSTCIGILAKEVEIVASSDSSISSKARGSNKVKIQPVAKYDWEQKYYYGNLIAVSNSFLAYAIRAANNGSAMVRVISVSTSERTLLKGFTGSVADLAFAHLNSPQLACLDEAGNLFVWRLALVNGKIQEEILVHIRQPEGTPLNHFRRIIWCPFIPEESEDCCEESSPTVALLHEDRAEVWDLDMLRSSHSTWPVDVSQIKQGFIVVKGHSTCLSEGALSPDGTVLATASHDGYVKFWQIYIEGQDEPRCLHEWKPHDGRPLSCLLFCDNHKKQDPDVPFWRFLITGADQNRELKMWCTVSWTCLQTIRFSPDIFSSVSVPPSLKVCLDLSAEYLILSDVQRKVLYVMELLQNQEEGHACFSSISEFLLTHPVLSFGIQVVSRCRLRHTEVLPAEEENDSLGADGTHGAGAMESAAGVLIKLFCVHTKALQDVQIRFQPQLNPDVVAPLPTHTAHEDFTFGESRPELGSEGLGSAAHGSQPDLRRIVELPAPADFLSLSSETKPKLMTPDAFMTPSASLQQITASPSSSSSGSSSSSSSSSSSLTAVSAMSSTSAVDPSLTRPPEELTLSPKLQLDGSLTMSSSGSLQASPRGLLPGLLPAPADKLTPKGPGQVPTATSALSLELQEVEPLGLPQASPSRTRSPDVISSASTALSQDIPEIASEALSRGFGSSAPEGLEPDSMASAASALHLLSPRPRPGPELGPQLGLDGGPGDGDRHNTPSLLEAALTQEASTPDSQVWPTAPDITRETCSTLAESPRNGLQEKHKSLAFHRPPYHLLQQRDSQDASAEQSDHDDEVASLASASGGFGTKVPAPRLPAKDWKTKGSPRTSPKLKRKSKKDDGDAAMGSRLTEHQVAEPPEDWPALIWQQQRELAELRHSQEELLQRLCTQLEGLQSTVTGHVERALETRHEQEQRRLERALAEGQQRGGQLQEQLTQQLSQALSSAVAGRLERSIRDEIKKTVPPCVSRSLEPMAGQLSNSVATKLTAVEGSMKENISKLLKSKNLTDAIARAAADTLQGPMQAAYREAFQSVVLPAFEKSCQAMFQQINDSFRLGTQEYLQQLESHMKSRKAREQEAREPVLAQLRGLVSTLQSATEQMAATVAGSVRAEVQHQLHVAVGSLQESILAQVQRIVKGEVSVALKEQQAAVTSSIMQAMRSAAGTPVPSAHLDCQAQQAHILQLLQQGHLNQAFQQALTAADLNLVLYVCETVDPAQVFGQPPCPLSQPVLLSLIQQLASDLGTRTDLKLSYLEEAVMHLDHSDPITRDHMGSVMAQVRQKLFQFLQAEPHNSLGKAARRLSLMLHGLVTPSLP
UniProt Q96RT1, sequence (Q96RT1 whole entry, looked up): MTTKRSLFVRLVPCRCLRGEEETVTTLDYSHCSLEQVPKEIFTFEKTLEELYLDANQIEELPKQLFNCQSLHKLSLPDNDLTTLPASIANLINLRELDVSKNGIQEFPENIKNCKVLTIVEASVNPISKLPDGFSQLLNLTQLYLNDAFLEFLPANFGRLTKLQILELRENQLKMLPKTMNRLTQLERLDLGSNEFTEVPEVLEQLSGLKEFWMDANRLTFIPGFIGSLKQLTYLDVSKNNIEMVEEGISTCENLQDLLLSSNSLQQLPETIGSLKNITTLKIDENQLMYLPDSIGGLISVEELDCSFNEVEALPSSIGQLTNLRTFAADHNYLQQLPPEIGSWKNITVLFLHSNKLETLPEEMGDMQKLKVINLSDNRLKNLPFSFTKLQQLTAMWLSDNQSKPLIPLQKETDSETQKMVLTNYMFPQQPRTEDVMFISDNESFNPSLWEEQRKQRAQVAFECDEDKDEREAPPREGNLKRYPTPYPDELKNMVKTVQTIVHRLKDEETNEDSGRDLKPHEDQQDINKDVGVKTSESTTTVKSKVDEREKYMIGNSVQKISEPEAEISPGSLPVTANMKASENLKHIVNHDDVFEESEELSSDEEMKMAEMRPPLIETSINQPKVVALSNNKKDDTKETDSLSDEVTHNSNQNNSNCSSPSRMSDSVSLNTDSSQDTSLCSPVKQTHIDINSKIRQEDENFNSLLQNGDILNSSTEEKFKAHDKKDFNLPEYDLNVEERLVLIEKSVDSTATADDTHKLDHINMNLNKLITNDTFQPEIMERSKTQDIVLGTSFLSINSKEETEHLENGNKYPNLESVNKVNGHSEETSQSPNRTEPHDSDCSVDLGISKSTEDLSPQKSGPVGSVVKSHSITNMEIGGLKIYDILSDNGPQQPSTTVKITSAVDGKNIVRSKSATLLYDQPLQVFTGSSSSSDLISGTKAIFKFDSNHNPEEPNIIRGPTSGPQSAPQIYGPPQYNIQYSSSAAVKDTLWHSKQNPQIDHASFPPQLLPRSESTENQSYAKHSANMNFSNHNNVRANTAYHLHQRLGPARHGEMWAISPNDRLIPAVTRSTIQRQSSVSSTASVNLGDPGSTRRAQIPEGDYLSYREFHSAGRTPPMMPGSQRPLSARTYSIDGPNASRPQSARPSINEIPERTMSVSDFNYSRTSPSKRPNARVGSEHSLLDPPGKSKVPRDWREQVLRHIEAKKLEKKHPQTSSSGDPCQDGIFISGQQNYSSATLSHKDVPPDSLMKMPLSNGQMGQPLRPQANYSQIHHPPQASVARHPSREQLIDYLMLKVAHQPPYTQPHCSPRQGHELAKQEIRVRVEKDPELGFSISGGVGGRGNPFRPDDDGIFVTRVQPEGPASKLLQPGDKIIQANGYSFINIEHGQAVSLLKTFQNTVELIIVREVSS
UniProt O15117, sequence (O15117 whole entry, looked up): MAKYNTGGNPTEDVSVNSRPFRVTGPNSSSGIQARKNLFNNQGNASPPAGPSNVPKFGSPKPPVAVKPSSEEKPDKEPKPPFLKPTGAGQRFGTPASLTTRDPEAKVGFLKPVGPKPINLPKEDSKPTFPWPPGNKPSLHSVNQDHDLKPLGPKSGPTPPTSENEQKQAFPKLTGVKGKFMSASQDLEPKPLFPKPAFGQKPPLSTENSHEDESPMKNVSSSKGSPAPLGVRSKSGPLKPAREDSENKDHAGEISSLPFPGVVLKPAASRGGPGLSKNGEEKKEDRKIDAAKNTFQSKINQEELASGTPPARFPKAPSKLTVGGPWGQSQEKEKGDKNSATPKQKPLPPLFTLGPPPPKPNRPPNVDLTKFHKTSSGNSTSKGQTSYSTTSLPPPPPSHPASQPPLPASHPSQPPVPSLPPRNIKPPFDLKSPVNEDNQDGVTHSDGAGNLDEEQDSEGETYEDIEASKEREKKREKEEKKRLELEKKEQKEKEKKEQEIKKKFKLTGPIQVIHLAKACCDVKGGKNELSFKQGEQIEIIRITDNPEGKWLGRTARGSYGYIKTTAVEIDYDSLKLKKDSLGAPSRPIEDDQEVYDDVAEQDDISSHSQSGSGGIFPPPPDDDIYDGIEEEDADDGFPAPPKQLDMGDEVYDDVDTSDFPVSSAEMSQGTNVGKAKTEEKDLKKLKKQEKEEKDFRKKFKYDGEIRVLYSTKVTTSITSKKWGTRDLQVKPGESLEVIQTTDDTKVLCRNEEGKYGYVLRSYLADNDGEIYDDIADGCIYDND
UniProt P23919, sequence (P23919 whole entry, looked up): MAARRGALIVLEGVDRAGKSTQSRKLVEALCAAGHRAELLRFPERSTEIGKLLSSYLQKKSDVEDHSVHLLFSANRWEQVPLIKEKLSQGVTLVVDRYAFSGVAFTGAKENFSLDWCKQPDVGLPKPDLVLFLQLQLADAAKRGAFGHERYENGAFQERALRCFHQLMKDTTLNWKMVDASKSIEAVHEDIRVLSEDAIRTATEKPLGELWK
UniProt Q9BQI3, sequence (Q9BQI3 whole entry, looked up): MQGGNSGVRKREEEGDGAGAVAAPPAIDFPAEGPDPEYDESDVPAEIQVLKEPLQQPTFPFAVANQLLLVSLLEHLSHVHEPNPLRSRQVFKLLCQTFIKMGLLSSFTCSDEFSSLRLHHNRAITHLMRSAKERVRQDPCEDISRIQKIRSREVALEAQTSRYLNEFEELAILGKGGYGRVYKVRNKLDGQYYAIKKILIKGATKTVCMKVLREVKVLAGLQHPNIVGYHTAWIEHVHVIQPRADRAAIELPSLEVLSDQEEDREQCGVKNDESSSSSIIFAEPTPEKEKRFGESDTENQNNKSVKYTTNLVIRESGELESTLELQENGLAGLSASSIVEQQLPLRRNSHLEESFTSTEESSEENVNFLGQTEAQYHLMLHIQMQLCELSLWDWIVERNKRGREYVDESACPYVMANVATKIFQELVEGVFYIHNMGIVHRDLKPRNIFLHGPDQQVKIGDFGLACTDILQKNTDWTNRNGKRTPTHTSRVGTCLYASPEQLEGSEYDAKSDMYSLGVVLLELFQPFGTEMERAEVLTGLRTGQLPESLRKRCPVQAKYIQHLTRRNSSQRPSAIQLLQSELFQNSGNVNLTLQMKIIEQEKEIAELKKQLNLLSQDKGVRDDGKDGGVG

Row | Target | log2 fold change [1] | log2 fold change [2] | log2 fold change [3] | log2 fold change [4] | log2 fold change [5] | log2 fold change [6] | log2 fold change [7] | log2 fold change [8] | log2 fold change [9] | log2 fold change [10] | log2 fold change [11] | log2 fold change [12] | log2 fold change [13] | log2 fold change [14] | log2 fold change [15] | log2 fold change [16] | log2 fold change [17] | log2 fold change [18] | log2 fold change [19] | log2 fold change [20]
1 | ETHE1 (UniProt O95571) | -0.046 | -0.01 | 0.039 | 0.021 | 0.034 | -0.007 | 0.012 | -0.046 | -0.013 | -0.044 | -0.029 | -0.01 | 0.03 | -0.021 | -0.092 | 0.087 | 0.022 | 0.011 | 0.046 | -0.042
2 | FIG4 (UniProt Q92562) | 0.032 | -0.032 | -0.029 | 0 | 0.007 | 0.064 | 0.02 | 0.061 | -0.053 | 0.003 | 0.14 | -0.07 | -0.01 | -0.115 | -0.012 | -0.248 | 0.029 | -0.093 | -0.085 | 0.012
3 | EDC4 (UniProt Q6P2E9) | 0.002 | -0.026 | -0.022 | 0.001 | 0.006 | -0.001 | -0.02 | -0.015 | 0.014 | 0.013 | -0.001 | 0.001 | 0.028 | -0.009 | -0.011 | 0.004 | -0.006 | 0.006 | 0 | -0.019
4 | FYB1 isoform 3 (UniProt O15117) | -0.019 | -0.043 | -0.003 | -0.073 | 0.009 | 0.015 | -0.025 | -0.012 | 0.028 | 0.024 | -0.008 | -0.01 | -0.022 | -0.008 | 0.005 | -0.017 | -0.042 | 0.059 | 0.008 | -0.013
5 | EIF2AK1 (UniProt Q9BQI3) | -0.016 | 0.087 | 0.017 | -0.02 | 0.029 | -0.027 | -0.016 | -0.02 | -0.006 | -0.01 | 0.007 | -0.151 | 0.028 | 0.034 | -0.017 | -0.001 | -0.007 | 0.044 | 0.018 | -0.072
6 | FCHO1 (UniProt O14526) | 0.062 | 0.034 | 0.045 | -0.055 | 0.024 | 0.065 | -0.064 | -0.044 | -0.022 | -0.021 | -0.053 | 0.022 | 0.018 | 0.014 | 0.013 | 0.031 | 0.018 | 0.002 | 0.004 | 0.041
7 | FBLL1 (UniProt A6NHQ2) | -0.003 | -0.015 | -0.008 | 0.059 | 0.075 | -0.031 | -0.031 | 0.021 | 0.022 | -0.004 | -0.042 | -0.031 | 0.029 | -0.056 | -0.014 | 0.001 | -0.121 | 0.006 | 0.049 | -0.018
8 | FNTB (UniProt P49356) | -0.03 | -0.038 | 0.011 | 0.013 | -0.034 | -0.005 | -0.02 | 0.028 | -0.022 | -0.006 | -0.018 | 0.005 | 0.03 | -0.013 | -0.022 | -0.036 | -0.026 | -0.011 | 0.038 | -0.013
9 | DYRK1A (UniProt Q13627) | -0.061 | -0.057 | -0.004 | 0.186 | 0.175 | 0.016 | 0.084 | -0.008 | -0.034 | -0.046 | -0.019 | 0.264 (active) | -0.003 | 0.011 | 0.01 | 0.007 | 0.005 | -0.007 | -0.024 | 0.034
10 | GIGYF2 (UniProt Q6Y7W6) | -0.011 | -0.033 | -0.024 | -0.016 | 0.018 | 0.005 | -0.005 | 0.006 | -0.005 | 0.002 | -0.01 | 0.004 | 0.014 | -0.016 | 0.029 | -0.015 | 0.01 | 0.007 | -0.006 | 0.023
11 | ERBIN isoform 8 (UniProt Q96RT1) | 0 | -0.002 | -0.008 | 0.044 | -0.032 | -0.001 | -0.034 | 0.007 | 0.023 | -0.034 | 0.029 | -0.011 | -0.003 | 0.01 | -0.003 | -0.037 | 0.012 | -0.007 | 0.019 | -0.01
12 | FAU (UniProt E9PR30) | -0.026 | -1.8 | -0.059 | -0.048 | 0.016 | -0.016 | 0 | 0.011 | -0.021 | 0.053 | -0.018 | 0.012 | -0.01 | -0.018 | -0.122 | -0.034 | -0.015 | 0.029 | -0.003 | 0.027
13 | EMC7 (UniProt Q9NPA0) | 0.023 | -0.011 | -0.009 | -0.02 | -0.044 | -0.011 | -0.052 | -0.002 | 0.011 | 0.02 | -0.033 | -0.001 | 0.008 | -0.003 | 0.013 | -0.012 | 0.024 | 0.015 | -0.006 | -0.032
14 | DTYMK (UniProt P23919) | -0.013 | 0.025 | 0.01 | -0.017 | 0.024 | -0.016 | 0.004 | 0.01 | -0.027 | -0.028 | 0.027 | -0.018 | 0.049 | -0.015 | 0.023 | -0.035 | -0.005 | -0.017 | 0.038 | -0.002
15 | FHOD1 (UniProt Q9Y613) | 0.005 | 0.021 | 0 | 0.048 | -0.02 | -0.011 | -0.016 | -0.011 | -0.009 | -0.008 | 0.001 | 0.03 | 0.041 | -0.019 | -0.002 | -0.006 | 0.006 | 0.003 | 0.025 | -0.004
16 | EEF1AKMT4 (UniProt P0DPD7) | 0.057 | 0.097 | 0.073 | 0.025 | 0.039 | -0.021 | -0.081 | -0.019 | 0.08 | 0.107 | 0.023 | -0.012 | -0.003 | -0.053 | 0.003 | -0.006 | -0.055 | -0.029 | -0.029 | 0.069
